Measured values: PubChem BioAssay (Tox21)
Records with an inconclusive call do not appear. Calls of active or inactive are those of the source. The call rests on the fitted dose curve; in most records, active means well fitted cell-killing curve with a large enough effect in the repeat runs; inconclusive means weak or mixed curves; inactive means no such curve, though single readings can be large or run the other way.

experiment: qHTS assay to identify small molecule agonists of the peroxisome proliferator-activated receptor delta (PPARd) signaling pathway - cell viability counter screen (AID 743211); conditions: PPARd-bla HEK293H viability, CellTiter-Glo luminescence, 17 h; series mostly up to 62.6 µM; activity change, negative = cytotoxicity: at the top concentration; further: nearly all actives have a fitted effect of over 55% in size
Method in brief: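 qHTS cell viability: PPARd-bla HEK293H; 17 h cpd, 37C; CellTiter-Glo, luminescence at 30 min RT.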
On the % scale 0 is the no-effect control and ±100 the full control effect; potency means the concentration at half of the fitted maximal effect.

Compound | activity change, negative = cytotoxicity | Potency
CC(C)c1ccc2c(C(C)C)cc(C(C)C)c(S(=O)(=O)O)c2c1 | -22.5% [at 81.1 µM] (inactive) | 
Cc1cc(C)c(S(=O)(=O)O)cc1N=Nc1cc(S(=O)(=O)O)c2ccccc2c1O | 0.281% (inactive) | 
OCCC1CCCCN1 (configuration not stated) | -2.4% [at 81.1 µM] (inactive) | 
CC1(C)CCC(C)(C)c2cc(NC(=O)c3ccc(C(=O)O)cc3)ccc21 | 1.83% (inactive) | 
CC/C(=C\C(=N/O)C(N)=O)C(C)[N+](=O)[O-] (configuration not stated) | -3.49% (inactive) | 
CC(=O)N(O)CCCCCNC(=O)CCC(=O)N(O)CCCCCNC(=O)CCC(=O)N(O)CCCCCN | -0.97% (inactive) | 
Cl/C(=C\n1cncn1)c1ccc(Cl)cc1Cl | 4.38% (inactive) | 
CC(C)CC=O | 3.76% (inactive) | 
CC1=CCC(C(C)C)C=C1 (configuration not stated) | 0.566% (inactive) | 
C#CCOC(=O)[C@@H](C)Oc1ccc(Oc2ncc(Cl)cc2F)cc1 | 4.62% (inactive) | 
O=C(Nc1ccccc1)OCC(CN1CCCCC1)OC(=O)Nc1ccccc1 (configuration not stated) |  | 26.6 µM (active)
CCCCCCOC(=O)CCC | -5.17% (inactive) | 
CCCCCc1ccc(N)cc1 | -16.8% (inactive) | 
CN1CCN(C2=Nc3ccccc3Sc3ccc(Cl)cc32)CC1 | -17.9% (inactive) | 
O=C(CCN1CCN2CCCC2C1)N1c2ccccc2Sc2ccc(Cl)cc21 (configuration not stated) | -5.17% [at 29.1 µM] (inactive) | 
CCN(CC)CCc1nc(-c2ccccc2)no1 | -0.879% (inactive) | 
COCCO | 0.107% (inactive) | 
O=C(O)Cc1sc(-c2ccccc2)nc1-c1ccc(Cl)cc1 | 0.869% (inactive) | 
C[C@H](CCC(=O)O)[C@H]1CC[C@H]2[C@@H]3[C@H](O)C[C@@H]4C[C@H](O)CC[C@]4(C)[C@H]3CC[C@]12C | -10.6% (inactive) | 
Cc1ccc2c(ccc3ccccc32)c1 | -16.6% [at 81.1 µM] (inactive) | 
CCCCOC(=O)/C=C\C(=O)OCCCC | 0.756% [at 81.1 µM] (inactive) | 
CN(C)CCCNCCCN | 13% (inactive) | 
